Laboratory results taken from PMC5540273 (PLoS ONE, 2017).

system: PIK3CB; details: concentration: 1 μM,replicates: in singlicate; n = 1
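Further: KINOMEscan kinase panel screen.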

Compound | %Inh [%]
Cc1cccc(-c2nc(Nc3ccncc3)c3sccc3n2)n1 [GW869641] | 28
C[C@@H](Oc1cc(-n2cnc3ccc(-c4ccncc4)cc32)sc1C(N)=O)c1ccccc1Cl [GSK483724] | 68
CN(c1ccccc1CNc1nc(Nc2ccc3c(c2)CC(=O)N3)ncc1C(F)(F)F)S(C)(=O)=O | 0
C[C@@H]1CNc2c(sc3ccc4nc(-c5ccc(O)cc5)ccc4c23)C(=O)N1 | 34
Cn1ccc2ncnc(Oc3ccc(NC(=O)Nc4ccnc(C(F)(F)F)c4)c(Cl)c3)c21 | 0
CCn1c(-c2nonc2N)nc2cncc(Br)c21 [SB-738004] | 21
N#Cc1cccc(C(=O)NC2CCN(c3ccnc(Nc4ccc(F)cc4)n3)C2)c1 (stereo not shown) [GSK1379708] | 0
Cc1ccc(C(=O)Nc2ccc(Oc3ccc4nc(NC(=O)C5CC5)cn4c3)c(F)c2)c(=O)n1-c1ccccc1 | 0
CCNCC(Cc1ccccc1)NC(=O)c1cc(Br)c(-c2ccnc3[nH]ccc23)s1.Cl.Cl (stereo not shown) [GSK1383280] | 0
COc1cccc(C2=C(Nc3cccc(Cl)c3)C(=O)NC2=O)c1 [SB-341556] | 0
NC(=O)c1ccc(-c2cc3ncnc(SCC(=O)O)c3s2)cc1 | 15
Cc1ccc(CC(=O)N2CCc3cc(-c4cn(C)c5ncnc(N)c45)ccc32)cc1 [GSK2634758] | 0
Cl.Nc1n[nH]c2cc(-c3ccccn3)ccc12 [GSK2189892] | 0
CCn1c(-c2nonc2N)nc2cncc(CNC3CCNCC3)c21.Cl [SB-747651] | 0
NC(=O)Nc1sc(-c2ccc(F)cc2)cc1C(N)=O [GW789449] | 0
Cn1cc(-c2cccc3c(N)c(C(N)=O)nnc23)cn1 | 0
CN(c1cccc(CNc2nc(Nc3ccc4c(c3)CC(=O)N4)ncc2C(F)(F)F)c1)S(C)(=O)=O | 0
CC(=O)Nc1nc2cnc(Nc3cc(NC(=O)c4cccc(CC(C)(C)C#N)c4)ccc3C)nc2s1 | 66
c1ccc(Oc2ccc(Nc3ccnc4ccc(-c5ccccn5)cc34)cc2)cc1 [GW407034] | 27
Cc1ccc(Nc2ccnc(Nc3ccc4c(c3)CS(=O)(=O)C4)n2)cc1O.Cl [GW579362] | 0
CC(C)c1nc(-c2cccc(NS(=O)(=O)c3ccccc3)c2)c(-c2ccnc(Nc3ccc4c(c3)CN(C)CC4)n2)s1 [GSK1649598] | 11
O=C(NCC1CC1)c1ccc(-c2cc(C(=O)NC3CC3)ccc2F)cc1 [GW810445] | 0
CC(C)S(=O)(=O)N1CCN(Cc2ccc3c(c2)nc(NC(=O)c2ccsc2)n3C[C@H](O)c2ccccc2)CC1 [GW635815] | 0
Cc1ccn2nc(-c3ccc(F)cc3)c(-c3ccncc3)c2c1.Cl [GW457859] | 0

system: PIK3CD; details: concentration: 1 μM,replicates: in singlicate; n = 1

Compound | %Inh [%]
CCCC(=O)Nc1n[nH]c2ncccc12 [SB-601436] | 0
O=C(NOCC1CC1)c1cc(Br)c(F)c(F)c1Nc1ccc(I)cc1Cl | 0
CS(=O)(=O)Nc1ccc(-c2ccnc3[nH]ccc23)cc1 [GSK993273] | 8
Cn1ccc2ncnc(Oc3ccc(NC(=O)Nc4cccc(C(F)(F)F)c4)c(Cl)c3)c21 | 0
CN1CCN(CCCNc2nccc(-c3c(-c4ccc(F)cc4)nn4cc(C(N)=O)ccc34)n2)CC1 [GW622475] | 0
O=C(Nc1cccc(C(F)(F)F)c1)c1cccc(Oc2ccc3nccn3n2)c1 | 17
COc1ccc(Nc2nccc(N3CCC(NC(=O)c4cccc(C#N)c4)C3)n2)cc1 (stereo not shown) [GSK1379730] | 25
Cc1ccc2c(-c3ccnc(Nc4ccc(C(F)(F)F)cc4)n3)cnn2n1 [GW819776] | 0
CN1CCN(CCNc2nc3cc(Oc4ccc(NC(=O)Nc5cc(C(F)(F)F)ccc5F)cc4)ccc3[nH]2)CC1.Cl.Cl [GW768504] | 0
Cc1n[nH]c2cc(Nc3ccnc(Nc4cccc(CN5CCOCC5)c4)n3)ccc12 [GW682569] | 9
CN(c1ccc2c(c1)nc(NCc1ccc(F)cc1)n2C)c1ccnc(Nc2ccc(CS(C)(=O)=O)cc2)n1.Cl [GW813244] | 0
CCOC(=O)N1CCC(n2cnc(-c3ccc(F)cc3)c2-c2ccnc(N)n2)CC1 [SB-219952] | 16
O=C(Nc1cccc(Oc2ccc3nccn3n2)c1)Nc1cccc(C(F)(F)F)c1 | 5
Cc1cccc(-c2nc(Nc3ccncc3)c3sccc3n2)n1 [GW869641] | 46
C[C@@H](Oc1cc(-n2cnc3ccc(-c4ccncc4)cc32)sc1C(N)=O)c1ccccc1Cl [GSK483724] | 87
CN(c1ccccc1CNc1nc(Nc2ccc3c(c2)CC(=O)N3)ncc1C(F)(F)F)S(C)(=O)=O | 0
C[C@@H]1CNc2c(sc3ccc4nc(-c5ccc(O)cc5)ccc4c23)C(=O)N1 | 39
Cn1ccc2ncnc(Oc3ccc(NC(=O)Nc4ccnc(C(F)(F)F)c4)c(Cl)c3)c21 | 0
CCn1c(-c2nonc2N)nc2cncc(Br)c21 [SB-738004] | 34

Compound | %Inh [%]
N#Cc1cccc(C(=O)NC2CCN(c3ccnc(Nc4ccc(F)cc4)n3)C2)c1 (stereo not shown) [GSK1379708] | 0
Cc1ccc(C(=O)Nc2ccc(Oc3ccc4nc(NC(=O)C5CC5)cn4c3)c(F)c2)c(=O)n1-c1ccccc1 | 0
CCNCC(Cc1ccccc1)NC(=O)c1cc(Br)c(-c2ccnc3[nH]ccc23)s1.Cl.Cl (stereo not shown) [GSK1383280] | 0
COc1cccc(C2=C(Nc3cccc(Cl)c3)C(=O)NC2=O)c1 [SB-341556] | 0
NC(=O)c1ccc(-c2cc3ncnc(SCC(=O)O)c3s2)cc1 | 0
Cc1ccc(CC(=O)N2CCc3cc(-c4cn(C)c5ncnc(N)c45)ccc32)cc1 [GSK2634758] | 36
Cl.Nc1n[nH]c2cc(-c3ccccn3)ccc12 [GSK2189892] | 0
CCn1c(-c2nonc2N)nc2cncc(CNC3CCNCC3)c21.Cl [SB-747651] | 2
NC(=O)Nc1sc(-c2ccc(F)cc2)cc1C(N)=O [GW789449] | 30
Cn1cc(-c2cccc3c(N)c(C(N)=O)nnc23)cn1 | 20
CN(c1cccc(CNc2nc(Nc3ccc4c(c3)CC(=O)N4)ncc2C(F)(F)F)c1)S(C)(=O)=O | 0
CC(=O)Nc1nc2cnc(Nc3cc(NC(=O)c4cccc(CC(C)(C)C#N)c4)ccc3C)nc2s1 | 54
c1ccc(Oc2ccc(Nc3ccnc4ccc(-c5ccccn5)cc34)cc2)cc1 [GW407034] | 0
Cc1ccc(Nc2ccnc(Nc3ccc4c(c3)CS(=O)(=O)C4)n2)cc1O.Cl [GW579362] | 0
CC(C)c1nc(-c2cccc(NS(=O)(=O)c3ccccc3)c2)c(-c2ccnc(Nc3ccc4c(c3)CN(C)CC4)n2)s1 [GSK1649598] | 25
O=C(NCC1CC1)c1ccc(-c2cc(C(=O)NC3CC3)ccc2F)cc1 [GW810445] | 0
CC(C)S(=O)(=O)N1CCN(Cc2ccc3c(c2)nc(NC(=O)c2ccsc2)n3C[C@H](O)c2ccccc2)CC1 [GW635815] | 21
Cc1ccn2nc(-c3ccc(F)cc3)c(-c3ccncc3)c2c1.Cl [GW457859] | 1
